Assay results published in the supplement of paper PMC4166925.
± gives the standard deviation of the averaged measurements. Over roughly 33,000 sequences, “E-score (dimensionless, -0.5 to 0.5)” has its median near -0.046; the highest 2% begin near 0.36. For the sample, the highest values were picked, then their nearest neighbours and some sequences at random.

system: T1, SpTbr T-box DNA-binding domain (GST fusion); assay: PBM E-score of 8-mer (E-score (dimensionless, -0.5 to 0.5)); Tbr is Tbrain of the sea star Patiria miniata (Pm) or the sea urchin Strongylocentrotus purpuratus (Sp); higher = stronger binding preference; settings: the construct has about 5 more residues each side
T1 sequence: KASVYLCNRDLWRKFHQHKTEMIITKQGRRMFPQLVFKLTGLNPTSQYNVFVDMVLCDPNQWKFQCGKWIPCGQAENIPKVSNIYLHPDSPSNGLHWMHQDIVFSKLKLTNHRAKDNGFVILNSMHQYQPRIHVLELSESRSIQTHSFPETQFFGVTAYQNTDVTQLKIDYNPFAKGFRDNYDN
Method: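 Universal protein-binding microarray (Agilent AMADID 016060, 60-bp probes with a 35-bp variable region) incubated with 200 nM GST-fused Strongylocentrotus purpuratus Tbr T-box DNA-binding domain (residues 362-554) in PBS pH 7.5. Scored for every ungapped 8-mer (given with its reverse complement) as E-score (range -0.5 to 0.5; >0.45 counts as bound) and Z-score of median probe intensity. Two replicate arrays (datasets 1 and 2).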
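Further: protein at 200 nM in PBS on universal double-stranded arrays.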

Sequence	PBM E-score of 8-mer
CGTTAACG	0.372 ± 0.0041
CTGTGAAA	0.396 ± 0.017
TCAATCGA	-0.0374 ± 0.037
TATTCGAA	-0.0307 ± 0.088
ACACATTA	0.291 ± 0.031
CAGCTCGG	-0.132 ± 0.057
CAAAAAAA	-0.1537 ± 0.00074
AATTGTTC	0.0645 ± 0.035
ACTGACTC	0.0022 ± 0.0015
AGGTGTCG	0.486 ± 0.008
AACTGTGC	-0.0399 ± 0.045
GGGACACC	0.226 ± 0.042
ACAAAACA	0.0943 ± 0.064
ATCACAGA	0.102 ± 0.074
GATATGCA	0.00558 ± 0.032
AATATCAT	-0.161 ± 0.0081
TGGTGACA	0.39 ± 0.0062
TTGCGAAA	0.33 ± 0.038
TGCGTTAA	0.208 ± 0.026
AGTCCATA	-0.295 ± 0.063
ATCAACAT	-0.111 ± 0.028
ATGGGAAC	-0.109 ± 0.011
CATGCTAA	0.0578 ± 0.029
CCAGAAGC	-0.0847 ± 0.077
AACAGGTG	0.364 ± 0.028

Sequence	PBM E-score of 8-mer
CAGTGAGA	0.157 ± 0.062
ATGGCACC	0.3573 ± 0.0028
AACTTCAC	0.147 ± 0.036
GGGTGGCA	0.288 ± 0.014
ATTCGCGG	0.275 ± 0.026
AGAGTGTC	0.359 ± 0.0099
TCGCAAAA	0.132 ± 0.0091
CAATACTG	-0.127 ± 0.0078
ATGTGTTG	0.381 ± 0.014
ATTCGCGA	0.392 ± 0.02
AAACTTCG	-0.00264 ± 0.024
AGACCTTG	-0.19 ± 0.022
CCTATCGA	0.042 ± 0.12
GGTTGCGA	0.266 ± 0.015
ATCTTCAC	0.267 ± 0.02
CAAGTGTA	0.249 ± 0.051
ACTTTTGA	-0.0941 ± 0.084
TAGTGCCA	0.195 ± 0.009
CTTGTCAA	0.355 ± 0.0065
ATGTCAGA	-0.15 ± 0.011
GCGTGCGA	0.317 ± 0.025
ATCTATGC	-0.197 ± 0.03
CGCTGGCC	-0.032 ± 0.027
GTTCATCA	0.0211 ± 0.0087
AACGTTTC	-0.191 ± 0.019

Sequence	PBM E-score of 8-mer
ATTCTCAG	0.0379 ± 0.094
AGGAAACT	-0.0834 ± 0.015
GAACTTCA	-0.0825 ± 0.021
CCCTTACG	-0.0777 ± 0.068
CTCCACAA	0.136 ± 0.0093
AAGTGAAA	0.209 ± 0.069
CGTGTCTA	0.135 ± 0.05
CGAGATAC	-0.0218 ± 0.054
AGCCAACT	-0.173 ± 0.045
AGGTGGTA	0.405 ± 0.011
ACGCAGGC	-0.149 ± 0.011
CACTTCAG	0.269 ± 0.049
ACTGTTAT	0.152 ± 0.032
ATTCACAG	0.395 ± 0.025
ACAAGGTA	0.0584 ± 0.021
CTGCGAAC	0.365 ± 0.0088
CACAATCC	0.0504 ± 0.056
GACAATCC	0.0693 ± 0.021
AACTGTTG	0.241 ± 0.017
GTCGCGAC	0.362 ± 0.019
GACTCGAC	-0.0494 ± 0.0017
CGCTAATA	0.135 ± 0.092
GGTGTTAA	0.472 ± 0.0062
TGTGATAA	0.377 ± 0.017
CGGCCGAA	-0.16 ± 0.027

Sequence	PBM E-score of 8-mer
CACCTGTC	0.431 ± 0.019
CGTAACAC	0.3104 ± 0.0022
ATAATCTC	-0.0752 ± 0.092
GTCACCGA	0.0907 ± 0.0094
ACACTCCT	0.193 ± 0.021
AGTGACAT	0.277 ± 0.056
ACGACACT	0.257 ± 0.0054
CACAAGTG	0.38 ± 0.016
AGCAGGTG	0.377 ± 0.00094
ATAGCCAT	-0.118 ± 0.018
AGTGCGAA	0.47263 ± 0.00019
GCTACTAC	0.013 ± 0.035
AACAACAT	0.187 ± 0.02
GTTCACAA	0.376 ± 0.02
GCCACGAA	0.00399 ± 0.009
GAGCGCGA	0.279 ± 0.053
AGACTCGA	-0.158 ± 0.006
TGTGCAAA	0.225 ± 0.033
CACCTCTA	0.416 ± 0.0043
ACTTGACT	0.0832 ± 0.1
GCACCCTA	0.118 ± 0.032
ACACTCAG	0.232 ± 0.042
CCGGGATC	-0.0846 ± 0.051
CATGCGCC	-0.226 ± 0.0069
AAACCTGA	-0.00426 ± 0.071

Sequence	PBM E-score of 8-mer
CCGACACA	0.36 ± 0.022
CGTTTTCC	-0.282 ± 0.054
CGTCACAA	0.244 ± 0.0062
TATGAACA	-0.0802 ± 0.022
CAAGGATA	-0.175 ± 0.043
GGTTCACA	0.3973 ± 0.0018
CCTAACCG	-0.163 ± 0.039
CAGGTGCA	0.265 ± 0.028
ACACTTTC	0.402 ± 0.027
CTTACTCC	-0.125 ± 0.049
AGTACTGA	-0.0534 ± 0.012
GTTGTCGA	0.271 ± 0.0066
AGGTGTGC	0.445 ± 0.014
AAAGTTCA	-0.0472 ± 0.047
AGGTGTTG	0.482 ± 0.0055
AGTGACAA	0.397 ± 0.014
AGTAGGTC	-0.0701 ± 0.038
ACAAAGGT	0.119 ± 0.0064
TCACGCCA	0.403 ± 0.0053
CCAAGGCA	-0.112 ± 0.0028
CGTGGGAC	0.0261 ± 0.0086
AAGGATTA	-0.152 ± 0.047
AGTGTGAG	0.4646 ± 0.0021
GACCATAC	-0.206 ± 0.012
AAAGTGGT	0.00031 ± 0.043

Sequence	PBM E-score of 8-mer
CTTCTCTC	0.08 ± 0.04
GGGGTACC	-0.1738 ± 0.00025
AGACAACG	-0.0213 ± 0.033
CTGGCACA	0.1856 ± 0.00035
ACACCCGG	0.317 ± 0.042
TCGCGCGA	0.379 ± 0.0069
ATCGCACG	0.345 ± 0.027
AGGTGTAC	0.294 ± 0.0088
CTAGCTAA	0.041 ± 0.025
GTTTGACA	0.332 ± 0.036
GCGTGTAA	0.0697 ± 0.022
ACACTTAG	0.383 ± 0.038
ATGTGCTA	0.328 ± 0.024
AGGAGGTA	-0.0388 ± 0.051
AAGTGTAT	0.0229 ± 0.032
GTTTCAAA	-0.327 ± 0.079
ATTAGCAA	-0.0446 ± 0.11
CCCACCAA	-0.0327 ± 0.016
CGTAGGAA	-0.00351 ± 0.079
CACAGGTC	0.198 ± 0.045
CATTCGTA	-0.0369 ± 0.038
ACGGTTAC	-0.0916 ± 0.0079
CTTTCGCA	0.421 ± 0.015
CCCCTCCG	0.119 ± 0.066
CTAAGGAA	-0.158 ± 0.034

Sequence	PBM E-score of 8-mer
AACTAGGG	0.0057 ± 0.046
AACCTCCG	0.0095 ± 0.07
CTGCTAAC	0.321 ± 0.029
CCGACCTC	-0.148 ± 0.046
TCACTTCA	0.151 ± 0.018
CCCGAGGG	-0.341 ± 0.026
GCATCTAA	-0.0797 ± 0.077
CTCGGGAC	-0.118 ± 0.062
CACGCCCC	0.24 ± 0.013
CGGCTTGC	-0.14 ± 0.0054
CTCGCGAA	0.389 ± 0.012
ACACATCC	0.388 ± 0.024
AAACGTGG	0.144 ± 0.0096
ATTTGCAC	0.239 ± 0.043
GCGACAAC	0.369 ± 0.007
CAGTGCTC	0.0319 ± 0.0026
CACCTAAC	0.387 ± 0.018
AGTAGGAG	-0.00869 ± 0.02
AGTGTGGG	0.399 ± 0.018
AACAGCTA	0.232 ± 0.018
GTGGCCAC	0.225 ± 0.026
ATCGAGGC	-0.0694 ± 0.048
